In PubChem BioAssay (NCI) one finds growth data, which are given here for 7 molecules.

The panel holds about 83,000 compounds, 20% with a hit somewhere; the sample as a whole holds those more often.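 Compound tested at a single concentration for 48 hours in 96-well plates; a percent growth value below 10 was scored as active.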 Values without a mark were called inactive. The source made the active and inactive calls.

Test systems include NCI-H23 lung; NCI-H226 lung; NCI-H322M lung; HOP-62 NSCLC; NCI-H460 lung; HOP-92 NSCLC; NCI-H522 lung; A549/ATCC NSCLC; 786-0 renal; COLO 205 colon; DU-145 prostate; K-562 leukemia; MALME-3M melanoma; MDA-MB-231 breast; RXF 393 renal; SF-268 CNS; SF-295 CNS; SF-539 CNS; UACC-257 melanoma; M14 melanoma.
Holding throughout (assay): NCI-60 one-dose screen, 48 h (100 = growth as untreated, 0 = no growth, -100 = all killed)
What all share (settings): 10 µM unless noted

For the molecule `COc1cc(CNC(=O)CCCC/C=C/C(C)C)ccc1OCc1cn(-c2ccc(C(F)(F)F)cc2)nn1`, the growth with NCI-H23 lung is 94.6%; in the assay on NCI-H226 lung, 53.6%; with NCI-H322M lung, 96.1%; in the assay with HOP-62 NSCLC, 64.6%; in the assay with NCI-H460 lung it was 16.7%; with HOP-92 NSCLC it was 13.8%. In addition, the growth was 75.6% in the assay with NCI-H522 lung; 49% with A549/ATCC NSCLC; 2.94% (active) in the assay with 786-0 renal; 72.6% in the assay with COLO 205 colon; 80.7% in the assay on DU-145 prostate; 76.3% in the assay with K-562 leukemia. Further, the growth with MALME-3M melanoma is 99.7%; in the assay on MDA-MB-231 breast, 70.7%; in the assay with RXF 393 renal, 65.6%; with SF-268 CNS it was 87.8%; in the assay with SF-295 CNS, 90.9%; in the assay on SF-539 CNS, 81.9%. In addition, the growth in the assay with UACC-257 melanoma is 98.2%; in the assay with M14 melanoma it was 97.5%.
Turning to `COC(=O)CNC(=O)c1ccc(NC(=O)c2[nH]c(C)c(Cl)c2Cl)c(O[C@H]2CCNC2)c1`, the growth in the assay with NCI-H23 lung is 98.7%; in the assay on NCI-H226 lung, 104%; in the assay with NCI-H322M lung, 109%; in the assay on HOP-62 NSCLC, 95.6%; in the assay with NCI-H460 lung, 108%; with HOP-92 NSCLC, 99%. In addition, the growth was 97.7% in the assay with NCI-H522 lung; 105% in the assay on A549/ATCC NSCLC; 102% in the assay on 786-0 renal; 110% in the assay with COLO 205 colon; 110% in the assay on DU-145 prostate; 90.7% in the assay on K-562 leukemia. For the same molecule, the growth is 109% with MALME-3M melanoma; 105% in the assay with MDA-MB-231 breast; 111% in the assay on RXF 393 renal; 102% with SF-268 CNS; 105% in the assay with SF-295 CNS; 98% with SF-539 CNS. For the same molecule, the growth in the assay with UACC-257 melanoma was 103%; with M14 melanoma it was 107%.
As for `CN1/C(=C/C=C/c2n(Cc3ccc4ccccc4c3)c(Cl)c(Cl)[n+]2Cc2ccc3ccccc3c2)Oc2ccccc21`, the growth is -80% (active) with NCI-H23 lung; -75.4% (active) in the assay with NCI-H226 lung; -10.6% (active) in the assay with NCI-H322M lung; -85.7% (active) in the assay on HOP-62 NSCLC; -74.5% (active) with NCI-H460 lung; -81% (active) in the assay on HOP-92 NSCLC. In addition, the growth is -81.6% (active) in the assay on NCI-H522 lung; -86.7% (active) in the assay on A549/ATCC NSCLC; -82.6% (active) in the assay with 786-0 renal; -80.1% (active) with COLO 205 colon; -86.6% (active) in the assay on DU-145 prostate; 89.4% with K-562 leukemia. Further, the growth was -97.1% (active) in the assay with MALME-3M melanoma; -94% (active) in the assay on MDA-MB-231 breast; -88.2% (active) with RXF 393 renal; -69.4% (active) in the assay with SF-268 CNS; -68.4% (active) in the assay on SF-295 CNS; -94% (active) in the assay on SF-539 CNS. For the same molecule, the figures for the growth in the assay on UACC-257 melanoma and in the assay on M14 melanoma were -77.9% (active) and -77% (active), respectively.
Turning to `N#Cc1nn(-c2ccccn2)c(N)c1C#N`, the growth with NCI-H23 lung was 105%; with NCI-H226 lung it was 106%; with NCI-H322M lung, 107%; in the assay on HOP-62 NSCLC, 97.1%; with NCI-H460 lung, 106%; in the assay on HOP-92 NSCLC, 101%. The growth is 67.4% with NCI-H522 lung; 97.5% with A549/ATCC NSCLC; 98% in the assay with 786-0 renal; 106% in the assay with COLO 205 colon; 104% in the assay with DU-145 prostate; 94% in the assay on K-562 leukemia. Besides, the growth in the assay on MALME-3M melanoma was 103%; in the assay on MDA-MB-231 breast, 109%; in the assay with RXF 393 renal it was 127%; with SF-268 CNS, 97.2%; in the assay with SF-295 CNS, 96.2%; in the assay with SF-539 CNS, 97.2%. The growth is 103% with UACC-257 melanoma and 102% in the assay with M14 melanoma.
For the molecule `Cc1nc2ccccc2c(/C=C/c2ccc(Br)cc2)c1C(=O)/C=C/c1ccccc1`, the growth is 8.31% (active) in the assay on NCI-H23 lung; 25.1% in the assay with NCI-H226 lung; 35.3% in the assay on NCI-H322M lung; -35.1% (active) in the assay on HOP-62 NSCLC; -56.4% (active) in the assay on NCI-H460 lung; 53.1% in the assay with HOP-92 NSCLC. For the same molecule, the growth was -34.9% (active) in the assay with NCI-H522 lung; 14.8% in the assay with A549/ATCC NSCLC; 2.23% (active) in the assay with 786-0 renal; -29.5% (active) in the assay on COLO 205 colon; -3.75% (active) with DU-145 prostate; 7.54% (active) in the assay on K-562 leukemia. The growth with MALME-3M melanoma is -28.4% (active); with MDA-MB-231 breast it was 11.9%; with RXF 393 renal, -71.3% (active); with SF-268 CNS it was 51.9%; with SF-295 CNS it was 4.22% (active); in the assay with SF-539 CNS it was -62.7% (active). Also, the figures for the growth with UACC-257 melanoma and in the assay on M14 melanoma were -4.07% (active) and 6.49% (active), respectively.
In the case of `O=C(CSc1nc(-c2ccccc2)cn1-c1ccc(Cl)cc1)c1ccc([N+](=O)[O-])cc1`, the growth in the assay on NCI-H23 lung is 78.5%; in the assay with NCI-H226 lung, 84.7%; in the assay on NCI-H322M lung, 89%; in the assay on HOP-62 NSCLC it was 96.2%; in the assay with NCI-H460 lung, 79.5%; in the assay on HOP-92 NSCLC it was 87.5%. Also, the growth with NCI-H522 lung is 70.5%; with A549/ATCC NSCLC it was 86.8%; with 786-0 renal, 90.3%; in the assay on COLO 205 colon, 96.1%; with DU-145 prostate it was 93.2%; in the assay with K-562 leukemia it was 76.7%. For the same molecule, the growth with MALME-3M melanoma is 103%; in the assay with MDA-MB-231 breast it was 81.8%; in the assay with RXF 393 renal, 71.2%; in the assay on SF-268 CNS, -86.7% (active); with SF-295 CNS it was 95.4%; in the assay with SF-539 CNS, 92.4%. For the same molecule, the growth in the assay on UACC-257 melanoma is 97.9%; with M14 melanoma, 82%.
As for `C=C(C)[C@@H]1CC[C@]2(C#N)CC[C@]3(C)[C@H](CC[C@@H]4[C@@]5(C)CCCNC(C)(C)[C@@H]5CC[C@]43C)[C@@H]12`, the growth in the assay on NCI-H23 lung was 82.7%; with NCI-H226 lung, 96.6%; with NCI-H322M lung, 88.7%; in the assay on HOP-62 NSCLC, 113%; in the assay with NCI-H460 lung, 11.1%; with HOP-92 NSCLC, 51%. Besides, the growth is 91.5% in the assay on NCI-H522 lung; 73.2% with A549/ATCC NSCLC; 84.5% in the assay on 786-0 renal; -67.8% (active) in the assay on COLO 205 colon; 65.5% in the assay on DU-145 prostate; -26.2% (active) in the assay with K-562 leukemia. Besides, the growth in the assay on MALME-3M melanoma was 81%; in the assay with MDA-MB-231 breast, 57.6%; with RXF 393 renal, 82.3%; in the assay on SF-268 CNS, 87.1%; in the assay with SF-295 CNS, 92.9%; in the assay with SF-539 CNS it was 84%. The growth with UACC-257 melanoma is 70.8%; in the assay on M14 melanoma, 64.4%.
